# High-throughput results from PubChem.
# Epigenetic derep = epigenetic control regulation, reporter derepression; murine LDR cells, GFP reporter derepression, 30 h; Potency, µM (highest dose often 53.9 µM), for the others: at the highest dose GFP activation, most hits filed as activators; 0.2% of 280,000 active; active means well fitted activation curve with a large enough effect; inconclusive means small, poorly fitted or top-dose-only effect; further: potency means the concentration at half of the fitted maximal effect; % of control where 0% means no effect; nearly all actives have a fitted effect of over 60% in size
#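 GFP-positive cell count by laser-scanning cytometry (objects 20–120 um) after 30 h, 37 C compound exposure of murine LDR cells; reporter is CMV-GFP integrated at a silenced locus, inducible by HDAC or DNMT inhibitors.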
# D1 agonist = activates the human D1 dopamine receptor; P21728; HEK293 T-REx D1 cells, calcium flux, agonist mode; activation, % at 2 µM; 1% of 360,000 active; further: 0% is about no effect
#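 Tetracycline-induced HEK293 TREx D1 cells, force-coupled to calcium signalling, were dye-loaded with a no-wash calcium kit. Compound was pin-added after a 10 s baseline. Fluorescence was read kinetically at 1 cycle/s for 180 s, with calcium rises flagged as agonism.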
# TRHR agonist = activates the human TRH receptor; TRHR cells, calcium flux fluo-8, FDSS agonist mode; activation, % at 2 µM; 0.18% of 360,000 active; AID 493084; further: 0% is about no effect
# Target sequence (P34981 whole entry, looked up): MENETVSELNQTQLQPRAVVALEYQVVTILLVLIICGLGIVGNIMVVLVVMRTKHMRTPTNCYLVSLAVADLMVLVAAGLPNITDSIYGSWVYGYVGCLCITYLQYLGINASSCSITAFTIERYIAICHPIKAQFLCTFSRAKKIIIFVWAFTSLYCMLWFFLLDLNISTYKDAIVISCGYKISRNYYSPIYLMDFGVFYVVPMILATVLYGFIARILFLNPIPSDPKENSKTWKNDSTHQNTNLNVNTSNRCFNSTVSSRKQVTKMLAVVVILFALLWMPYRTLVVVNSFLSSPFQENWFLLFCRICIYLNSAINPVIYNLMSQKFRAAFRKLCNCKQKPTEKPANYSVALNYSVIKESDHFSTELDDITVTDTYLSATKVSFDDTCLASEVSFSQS
#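 TRHR-expressing cells loaded with fluo-8 calcium dye; 23 nL library compound pin-transferred, kinetic FDSS fluorescence (Ex 480/Em 530) recorded about 180 s for agonist-induced calcium release, before a 10 nM TRH EC20 addition for potentiator mode.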
# D1 PAM = human D1 dopamine receptor positive modulation. potentiation, % at 10 µM. HEK293 TREx D1 cells, calcium flux, dopamine EC20 potentiation. 0.036% of 360,000 active. P21728; in the data active means potentiation above about 30%; further: 0% is about no effect
# D1 antagonist = human D1 dopamine receptor antagonism | HEK293 TREx D1 cells, calcium flux, dopamine EC80; stronger effect = lower value | activity change, negative = inhibition, % at 10 µM | AID 504652 | 3.2% of 360,000 active; in the data active means activity change below about -30%; further: on the % scale 0 is the no-effect control and ±100 the full control effect
#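 Kinetic fluorescence of a calcium dye serves as the read-out. D1-expressing Hek293 Trex cells, induced overnight at 30 C, are exposed to compound for 180 s before an EC80 dopamine addition, then read 180 s further.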
# TRHR PAM = TRH receptor (human) allosteric enhancement; AID 493056; P34981; 0.66% of 360,000 active; TRHR cells, fluo-8 calcium fluorescence, EC20 TRH enhancement; enhancement, % at 2 µM; in the data active means enhancement above about 30%; further: 0% is about no effect
#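 Enhancer read-out: after compound pinning and an initial kinetic agonist-mode read, an EC20 of TRH (10 nM final) was injected and fluo-8 calcium signal (Ex 480/Em 530) followed at 1 s/cycle for 100 cycles in TRHR-expressing cells.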
# Starred values were filed as active, the others as inactive; ? = inconclusive; / = not tested or not shown; [ ] = dose if it differs, or a comment. Most compounds without a hit are left out; they make up all but 4.6% or so of the library. Unless noted, no stated cut-off is given here; in the data, active means activation above about 30%; inactive means the rest.
SMILES,Epigenetic derep,D1 agonist,TRHR agonist,D1 PAM,D1 antagonist,TRHR PAM
COc1ccc(-c2onc(C)c2C)cc1S(=O)(=O)NCc1ccc(C)o1,-2%,1,0,-4,-16,-5
Cc1ccc(OCCCCNC2CCCC(C)C2C)c(C)c1 (centres undefined),3%,42*,1,0,22,6
Cc1ccccc1C(=O)NCc1ccc2c(c1)CCN2C(=O)c1ccc(F)cc1,0%,9,0,-3,-22,-1
Cc1ccccc1C(=O)OCn1nnc2ccccc2c1=O,-1%,1,0,-2,-12,0
CSc1nc(N)nc(SCCS(=O)(=O)c2ccc(Cl)cc2)c1C#N,0%,3,1,-9,-31*,-2
CCOc1ccc(NC(=O)CN2CCSc3ccc(S(=O)(=O)N4CCCC4)cc32)cc1,-2%,2,-1,-1,-20,-1
C[C@H](N)CCCC(C)(C)O,-1%[16.9 µM],/,/,/,/,/
Cc1ccn2c(Nc3c(C)cccc3C)c(-c3ccc(Cl)s3)nc2c1,4%,34*,12,-4,1,-3
COc1ccc(CCN(C)Cc2c(O)ccc3ccccc23)cc1OC,/,3,-1,-12,-8,11
O=C(CC(=O)Nc1ccccc1[N+](=O)[O-])Nc1ccccc1[N+](=O)[O-],/,11,0,-7,-34*,-2
COc1ccc(-c2noc(COc3ccc(C)c(C)c3)n2)cc1OC,1%,9,1,-5,-45*,-8
O=C(Nc1cccc(NC(=O)c2cccc([N+](=O)[O-])c2)n1)c1cccc([N+](=O)[O-])c1,/,4,0,-9,-34*,-7
O=C(COCc1cc(-c2ccco2)on1)Nc1cccc(O)c1,-1%,0,-1,-1,-1,9
CCOC(=O)N1CCN(S(=O)(=O)c2ccc(OC)c(Cl)c2)CC1,-2%,4,1,-6,-31*,-1
CC1CN(C(=O)N2CCC(C(=O)N3CCN(c4ccccc4)CC3)CC2)c2cc(Cl)ccc2O1 (centres undefined),1%,-1,-1,-4,-17,-3
COc1cccc(-c2cc3onc(-c4ccccc4)c3c(=O)n2C)c1,/,3,0,1,-17,-4
COc1ccc(/C=C/C(=O)OCC(=O)NCc2ccccc2)cc1OC,/,0,-2,-3,-19,2
Cc1cc(C)c(NC(=O)Cc2ccc(-n3c(C)nc4cccnc43)cc2)c(C)c1,2%,0,0,3,4,7
CSC1=NCCN1C(=O)Cc1ccc(-c2ccccc2)cc1,5%,16,0,-10,-40*,2
COc1ccc(C(=O)CSc2nnc(Cn3cnc4ccccc43)o2)cc1,-1%,22,0,-11,-34*,1
COc1cccc(NC(=O)NC(=O)c2c(C)cc(Cl)nc2Cl)c1,/,2,1,-4,-41*,5
O=C(Nc1c2c(nn1-c1cccc(Cl)c1)CS(=O)C2)c1ccc2c(c1)OCO2 (centres undefined),/,3,1,-3,-36*,-12
CCOc1ccccc1NS(=O)(=O)c1c(C)nc2sccn2c1=O,-1%,1,0,-5,-12,-12
C[N+](C)(C)CCO,-1%,/,/,/,/,/
O=c1cc(-c2ccc(F)cc2)nc(SCc2nc(-c3ccc(Cl)cc3)no2)[nH]1,2%,2,0,-2,-9,43*
SMILES,Epigenetic derep,D1 agonist,TRHR agonist,D1 PAM,D1 antagonist,TRHR PAM
CCOC(=O)C1(Cc2ccc(OC)cc2)CCN(C(=O)c2cc(C)on2)CC1,/,4,0,3,-33*,-2
COc1ccc(NC(=O)Cn2ncc3c([nH]c4ccccc43)c2=O)cc1Cl,-1%,-2,0,3,5,5
O=C(CCn1nnc2ccccc21)Nc1nnc(COc2ccccc2F)s1,0%,3,0,4,17,32*
Cc1cc(C(=O)N2CCCC(C(=O)c3cccc4ccccc34)C2)nc(C)n1 (centres undefined),1%,0,-6,-7,-61*,1
COc1ccc(C2c3c(-c4ccccc4)n[nH]c3C(=O)N2c2ccc(C(=O)O)cc2)c(OC)c1 (centres undefined),-1%,-1,1,-3,-35*,3
NC(=S)Nc1ccc(Oc2ccc(NC(N)=S)cc2)cc1,-1%,1,0,-2,-30*,9
Cc1ccc(S(=O)(=O)N2CCN(C(=O)COC(=O)/C=C/c3ccccc3)CC2)c(C)c1,/,8,1,-1,-6,6
O=c1c(S(=O)(=O)c2cccc(Cl)c2)cn(Cc2ccccc2)c2cc(N3CCCCC3)c(F)cc12,-1%,0,0,-2,3,8
Cc1ccc(C(=O)NCc2nnnn2-c2ccc(C)c(C)c2)cc1,-2%,-1,-1,-2,-7,4
COc1cccc(CN2CC(C(=O)NCCc3ccc(C)o3)CCC2=O)c1 (centres undefined),/,9,0,-1,10,3
Cc1ccc(-c2cc(C(=O)N/N=C/c3ccc([N+](=O)[O-])o3)c3ccccc3n2)o1,/,-1,0,5,27,7
O=C(CN1CCN(C(=O)C2CCCO2)CC1)Nc1ccc(Cl)cc1 (centres undefined),/,-1,0,4,-30*,-3
Cc1c(O)c(=O)c2ccccc2n1C,2%[10.1 µM],-2,0,-5,8,-4
Cc1nn(-c2ccccc2)c2sc(C(=O)N3CCc4ccccc4C3)cc12,13%,12,0,6,5,32*
Cc1ccc(NC(=O)COc2ccccc2CNC(C)(C)CC(C)(C)C)cc1,-1%,62*,2,-5,-6,6
Cc1c(C)n(CCc2ccccc2)c2ncnc(NCCCO)c12,/,-1,-1,-7,-32*,6
Cn1nc(C(=O)NC2CCCC2)c2ccccc2c1=O,/,1,0,-9,12,-8
CN(C(=O)CN1C(=O)NC(C)(c2cccc(Br)c2)C1=O)C1CCCCC1 (centres undefined),/,6,0,-3,-57*,-5
O=C(Nc1cc(Cl)cc(Cl)c1)c1coc(=O)c(Br)c1,?,37*,1,-2,-46*,-4
CSc1ccc(CCNC(=O)CCc2c(C)nc3c4cccnc4nn3c2C)cc1,1%,-2,-1,0,-2,6
